# Test results taken from article PMC4552634, “A New Set of Chemical Starting Points with Plasmodium falciparum Transmission-Blocking Potential for Antimalarial Drug Discovery” (PLoS ONE, 2015).
# Out of some 13,000 compounds screened, about 3,200 (25%) showed an effect of 50% or more. Some of the results follow.
# Test system: P. falciparum stage V gametocytes
# Parameters: BacTiter-Glo ATP luminescence viability of purified stage V gametocytes in 384-well plates, per cent inhibition versus DMSO
# Settings: 48 h, 5 µM; inhibitor
row,Compound,% Inhibition [%]
1,COc1cc(OC)c(NC(=O)C2c3ccccc3C(=O)N(C)C2c2cccs2)cc1Cl (centres unmarked) [TCMDC-125447],95.47
2,FC(F)(F)c1ccc2[nH]c(-c3ccc(-c4ccc(CNCC5CCCO5)cc4)cc3)nc2c1.O=C(O)C(F)(F)F (centres unmarked) [TCMDC-133096],-14.34
3,COc1ccc(-c2cccc(NC(=O)c3cccc(C#N)c3)c2)cc1CNC(C)C [TCMDC-132622],84.95
4,COc1cc(OC)c2c(C)cc(NCCCN3CCOCC3)nc2c1 [TCMDC-125775],-9.297
5,c1csc(-c2nc(N3CCCCC3)ncc2-c2ccsc2)n1 [TCMDC-125370],9.865
6,CCC[C@@H]([C@@H](CC1CCCCC1)C(=O)N[C@H](C(=O)Nc1nccs1)[C@H](C)O)N(O)C=O [TCMDC-138142],-26.13
7,O=C(Nc1ccc(C(=O)OCC2CCCCC2)cc1)N[C@@H](Cc1ccc(O)cc1)C(=O)NC1CCN(Cc2ccc(O)cc2)C1 (some centres unmarked) [TCMDC-135357],-23.12
8,O=C(C=Cc1cccc(F)c1)NC1CCC(CCN2CCc3ccc(-c4cnccn4)cc3CC2)CC1 (centres unmarked) [TCMDC-140326],-57.13
9,CC(Cc1ccc(NC(=O)c2ccc(CNCCCCc3ccccc3)cc2)cc1)NCCc1cccc(Cl)c1 (stereo not drawn) [TCMDC-139866],129.2
10,CCNc1cc(C(=O)N[C@@H](Cc2ccccc2)[C@H](O)CNCc2cccc(OC)c2)c(OC)c(N2CCCCS2(=O)=O)c1 [TCMDC-134673],-8.62
11,Cc1cccc2[nH]c(-c3cccc(-c4ccc(NC(=O)CN5CCOCC5)cc4)c3)nc12 [TCMDC-136970],-20.19
12,CCN(CC)CCCOc1ccc(Nc2nccc(-c3c(-c4cccc(NC(=O)c5c(F)cccc5F)c4)nn4ccccc34)n2)cc1F [TCMDC-135920],94.91
13,CCOC(=O)c1ccc(NC(=O)N[C@H]2CCN(CCCCCNC(=O)/C=C/c3ccc(Cl)c(Cl)c3)C2)cc1 [TCMDC-139511],97.51
14,CS(=O)(=O)c1ccccc1CNC(=O)c1ccc(-c2ccc(-c3nc4cc(C(F)(F)F)ccc4[nH]3)s2)cc1 [TCMDC-132507],9.09
15,Cc1csc(-c2ccc3[nH]cc(C4=CCN(C)CC4)c3c2)n1 [TCMDC-132040],-6.013
16,CCCCOc1ccc(-c2nc3ccccc3[nH]2)cc1 [TCMDC-123930],57.83
17,N#Cc1ccc2c(c1)CCN(CCC1CCC(NC(=O)/C=C/c3ccc4ccccc4c3)CC1)CC2 (centres unmarked) [TCMDC-139779],-26.43
18,COc1cc2nc(N3CCC(CNC(=O)c4ccc(-c5ccc(-c6noc(C)n6)cc5)cc4)CC3)nc(N)c2cc1OC [TCMDC-138754],115
19,Cc1cc(N[C@@H](Cc2ccccc2)C(=O)NCc2cccs2)nc(NCCOc2ccccc2)n1 [TCMDC-134758],28.84
20,O=C(Nc1cccc(CN2CCCN(Cc3cccc(O)c3)CC2)c1)c1ccc(Cl)c(Cl)c1 [TCMDC-141831],-42.16
21,O=C(NCCN1CCCC1)N1CCCN(c2ncnc3cc(-c4ccc(F)cc4)sc23)CC1 [TCMDC-134393],93.57
22,CC[C@H]1CN(Cc2ccccc2Br)CC[C@H]1CCCc1ccnc2ccc(O)cc12 [TCMDC-140335],-7.327
23,CC(C)(C)c1ccc(C(=O)NC2CCC(CCN3CCc4ccc(S(C)(=O)=O)cc4CC3)CC2)cc1C(F)(F)F (stereo not drawn) [TCMDC-141428],-32.14
24,O=C(NCCN1CCCC1)c1cccc(-c2ccc(-c3nc4ccc(F)cc4[nH]3)cc2)c1 [TCMDC-132325],-16.55

row,Compound,% Inhibition [%]
1,Cc1ccc(C2CCN(CCCCNC(=O)c3ccc(NC(=O)c4ccc(Cl)cc4)cc3)CC2)c(OCC2CC2)c1 [TCMDC-138541],76.06
2,OCCC1CCN(Cc2ccc(-c3ccc(-c4nc5ccccc5[nH]4)cc3)cc2)CC1 [TCMDC-133905],-1.76
3,COCCn1c(-c2cccc(Cl)c2)nn(-c2ccc([N+](=O)[O-])cc2Cl)c1=S [TCMDC-135130],91.77
4,CCC(CC)C(CC(=O)NC(C)(C)CCc1ccccc1OC)Nc1ccc(C#N)c2ccccc12 (centres unmarked) [TCMDC-132308],3.423
5,Cc1ccc(S(=O)(=O)Nc2ccc(Nc3nccc(Nc4cccc5[nH]ncc45)n3)cc2)cc1 [TCMDC-136297],-19.92
6,CN1CCN(CCCN(Cc2cccc(-c3ccc(CNC4CCCC4)cc3)c2)C(=O)/C=C/c2ccccc2)CC1 [TCMDC-140544],99.25
7,O=c1cc(NCCCNCc2[nH]c3cc(Cl)ccc3c2Cl)[nH]c2ccccc12 [TCMDC-139966],-23.52
8,O=C(Cc1ccc(NC(=O)c2ccc(O)c(-c3cccc([N+](=O)[O-])c3)c2)cc1)NCCN1CCCCC1 [TCMDC-140797],2.849
9,O=C(/C=C/c1ccc(-c2nc3ccc(Cl)cc3[nH]2)cc1)NC1CCN(Cc2ccccc2)CC1 [TCMDC-140443],63
10,Cc1nc2nc(N)nc(N)c2c(C)c1Cc1ccccc1 [TCMDC-137670],-13.55
11,COc1ccc(CC(=O)Nc2ccc(Nc3nc(C)cc(N(C)C)n3)cc2)cc1 [TCMDC-124973],14.2
12,CN1CCC(N(C)c2nccc(N3CCN(Cc4cncn4Cc4ccccc4)CC3)n2)CC1 [TCMDC-125095],-8.441
13,CC(C)N1CCN(C(=O)c2ccc(CNCCCN3CCN(c4ccccc4C(F)(F)F)CC3)s2)CC1 [TCMDC-136704],40.48
14,Fc1cccc2sc(Nc3nc(-c4ccccn4)cs3)nc12 [TCMDC-125542],81.67
15,O=C(NCCCCCN1CCC(c2c[nH]c3ccccc23)CC1)Nc1ccc(I)c(Cl)c1 [TCMDC-139202],-23.12
16,CSc1nc2cc3c(cc2n1C(=O)c1ccc(C)cc1)OCCO3 [TCMDC-125385],-23.6
17,N#Cc1ccc2c(c1)CN(C1CCC(NC(=O)/C=C/c3cc(C(F)(F)F)cc(C(F)(F)F)c3)CC1)CCC2 (stereo not drawn) [TCMDC-133502],-43.57
18,COc1ccc(NC(=O)CCNc2cc(C)nc(Nc3ccccc3)n2)cc1 [TCMDC-134731],16.78
19,O=C(Nc1ccccc1Oc1ccccc1)NC1CCN(c2ccnc3cc(Cl)ccc23)C1 (stereo not drawn) [TCMDC-133401],-4.379
20,CN1CCc2ccc(NC(=O)Nc3cccc(C(=O)c4ccccc4)c3)cc2C1 [TCMDC-139177],-22.18
21,O=C(NC1CCN(Cc2cccc(C(F)(F)F)c2)CC1)c1ccc(-c2cccc(Cl)c2)s1 [TCMDC-134364],25.17
22,CCCCc1cc(NCc2ccncc2)nc(Nc2ccc(OC)cc2)n1 [TCMDC-134010],-13.59
23,Cc1cc(NCC2CCN(CC3CCCCC3)C2)nc(Nc2ccc(Cl)cc2)n1 (centres unmarked) [TCMDC-137020],-71.76
24,COc1ccc2nc(C)cc(NN=Cc3cc(C)ccc3O)c2c1 [TCMDC-124232],86.79

row,Compound,% Inhibition [%]
1,Cc1noc(C)c1-c1cccc(CNCc2ccc(-c3ccc(-c4nc5ccccc5[nH]4)s3)cc2)c1.O=C(O)C(F)(F)F [TCMDC-133049],5.306
2,COc1ccc(CNCc2ccc(-c3cccc(-c4nc5ccc(C(F)(F)F)cc5[nH]4)c3)cc2)cc1 [TCMDC-132731],-22.42
3,CN(C)C=Nc1ccc(OCCCCCCOc2ccc(N=CN(C)C)cc2)cc1 [TCMDC-137575],-11.04
4,O=C(Nc1cccc(Cl)c1)N[C@H]1CCN(Cc2ccc(OCCCN3CCCCC3)cc2)C1 [TCMDC-141788],103.5
5,O=C(Nc1ccc(Cn2ncc(N3CCNCC3)c(Cl)c2=O)cc1)Nc1ccc(-c2ccccc2)cc1 [TCMDC-141922],-25.28
6,Cc1ccc([N+](=O)[O-])cc1NC(=O)N(CC(O)c1ccccc1)C1CCCCC1 (stereo not drawn) [TCMDC-123672],2.226
7,Oc1cccc(Nc2ccnc3cc(-c4ccncc4)ccc23)c1 [TCMDC-138292],8.476
8,O=C(Nc1cccc(CN2CCCN(Cc3cccc(Cl)c3)CC2)c1)c1ccc(-c2ccccc2)cc1 [TCMDC-141837],-76.33
9,COc1ccc(-c2ccc(NC(=O)c3ccc(C#N)cc3)c(F)c2)cc1CN(C)CCN(C)C [TCMDC-133366],57.41
10,O=C(Nc1cccc(OCc2ccccc2)c1)c1ccc(CN2CCC(Cc3ccccc3)CC2)cc1 [TCMDC-136885],-23.99
11,O=C(CCNc1ccnc(NCC2CCCCC2)n1)Nc1ccccc1 [TCMDC-134707],16.22
12,CCN(CC)CCc1ccc2c(=O)cc(CCc3cccc(F)c3F)n(CC(=O)N(C)Cc3ccc(-c4ccc(C(F)(F)F)cc4)cc3)c2c1 [TCMDC-141559],137.8
13,CC(C)C1C(=O)N(S(C)(=O)=O)C2CCN(C(=O)c3ccc(CN4CCCCC4)c([N+](=O)[O-])c3)C12 (centres unmarked) [TCMDC-138195],96.13
14,O=C(NC1CCCCN(Cc2ccccc2O)C1)c1cccc(C(F)(F)F)c1 (centres unmarked) [TCMDC-141743],0.3319
15,CCOC(=O)NC1=NC(C)(C)N(OCc2ccc(Cl)c(Cl)c2)C(NC(=O)OCC)=N1 [TCMDC-131729],1.326
16,O=C(NCc1ccc(F)cc1)c1cnc(N2CCN(c3ccncc3)CC2)c(Cl)c1 [TCMDC-134627],-0.3882
17,CCNc1cc(C)nc(Nc2ccc(NS(=O)(=O)c3ccccc3)cc2)n1 [TCMDC-124954],-28.24
18,CCN(CC)CCN(Cc1ccc(-c2ccc(C(F)(F)F)cc2)cc1)C(=O)c1ccc(-c2ccc(C#N)cc2)cc1 [TCMDC-141556],55.86
19,Cc1sc2ncnc(Sc3nnc(N)s3)c2c1C [TCMDC-124542],96.33
20,COc1cc(CNCCCNc2nc3ccsc3c(=O)[nH]2)c2[nH]cc(Cl)c2c1 [TCMDC-140349],-35.52
21,N=C(N)c1ccc(Oc2ccc(C(=N)N)cc2)cc1 [TCMDC-124287],24.59
22,CCOc1ccccc1CON1C(N)=NC(N)=NC1(C)C [TCMDC-131583],17.24
23,N#Cc1ccc(N(CCCO)Cc2ccccc2C(F)(F)F)cc1C(F)(F)F [TCMDC-134689],3.655
